Test results from PubChem BioAssay (EPA / NIEHS).
Results filed as inconclusive are left out. Calls of active or inactive are those of the source. Rule for the calls, unless noted: active = hit-call score of the fitted dose curve at least 0.9, where 1 is the maximum; inconclusive = response in the unintended direction; inactive = score below 0.9.

Columns and labels:
[1] = Tanguay_ZF_120hpf_SOMI_legacy: (Legacy) Oregon State University Tanguay Lab 120 Hour Post-fertilization zebrafish Assay for Somite Malformation (AID 2283647)
Procedure, shortened: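 Somitogenesis defects are recorded as binary calls in whole larvae at 120 hpf after continuous static chemical exposure starting at 6 hpf in dechorionated 5D embryos. DMSO serves as negative control and baseline.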

[2] = Tanguay_ZF_120hpf_PFIN_legacy: (Legacy) Oregon State University Tanguay Lab 120 Hour Post-fertilization zebrafish Assay for Pectoral Fin Malformation (AID 2283648);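 note: each larva judged yes or no for fin defect by brightfield with dead larvae skipped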
Procedure, shortened: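 Pectoral fin malformation was recorded as a binary endpoint at 120 hpf in wild-type Tropical 5D larvae, which had been dechorionated and exposed statically from 6 hpf at 28C in 0.64% DMSO. Dead embryos were excluded.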

[3] = Tanguay_ZF_120hpf_CFIN_legacy: (Legacy) Oregon State University Tanguay Lab 120 Hour Post-fertilization zebrafish Assay for Caudal Fin Malformation (AID 2283649)
Procedure, shortened: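 Single dechorionated 5D wild-type embryos are dosed at 6 hpf (final DMSO 0.64%) and held statically at 28C. Caudal fin malformation is recorded as present or absent at 120 hpf under brightfield, excluding dead embryos.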

[4] = Tanguay_ZF_120hpf_PIG_legacy: (Legacy) Oregon State University Tanguay Lab 120 Hour Post-fertilization zebrafish Assay for Pigmentation Malformation (AID 2283650)
Procedure, shortened: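 Pigment malformation recorded as a binary call at 120 hpf in zebrafish (Tropical 5D) exposed singly from 6 hpf after pronase dechorionation. Static, sealed, 28C exposure, 0.64% DMSO; mortality excludes scoring; positive-direction fit against DMSO.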

[5] = Tanguay_ZF_120hpf_CIRC_legacy: (Legacy) Oregon State University Tanguay Lab 120 Hour Post-fertilization zebrafish Assay for Circulatory Malformation (AID 2283651)
Procedure, shortened: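 Binary circulatory-malformation call at 120 hpf via brightfield imaging, relative to DMSO controls. Embryos (5D strain, chorion removed) received static, light-shielded exposure at 28C.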

[6] = Tanguay_ZF_120hpf_SWIM_legacy: (Legacy) Oregon State University Tanguay Lab 120 Hour Post-fertilization zebrafish Assay for Swim Bladder Malformation (AID 2283654);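 note: swim bladder malformation in each larva scored yes or no under brightfield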
Procedure, shortened: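 Scoring is binary for swim bladder defects at 120 hpf, by brightfield inspection of zebrafish larvae. Embryos were exposed singly from 6 hpf after pronase dechorionation, at 28C with 0.64% DMSO; mortality excluded scoring.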

[7] = Tanguay_ZF_120hpf_TRUN_legacy: (Legacy) Oregon State University Tanguay Lab 120 Hour Post-fertilization zebrafish Assay for Truncated Body (AID 2283655)
Procedure, shortened: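 Single dechorionated zebrafish embryos received test chemical from 6 hpf in 0.64% DMSO, kept at 28C. At 120 hpf, brightfield inspection noted any truncated body.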

[8] = Tanguay_ZF_120hpf_BRAI_legacy: (Legacy) Oregon State University Tanguay Lab 120 Hour Post-fertilization zebrafish Assay for Brain Malformation (AID 2283641)
Procedure, shortened: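 Static exposure of staged wild-type embryos until 120 hpf, kept at 28C with light excluded and final DMSO of 0.64% (vol/vol). Presence or absence of brain malformation was noted under brightfield; mortality precluded scoring.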

[9] = read-out: solute carrier (SLC22A6), SLC22A6 (gene 9356); test: LTEA_HepaRG_SLC22A6: Life Technologies and Expression Analysis (LTEA) Assay for solute carrier (SLC22A6) using HepaRG (AID 2283653; active = hit-call score of the fitted dose curve at least 0.9, where 1 is the maximum; inactive = score below 0.9); settings: mRNA level, 48 h; actives raise or lower the signal
Procedure: (§1) LTEA_HepaRG is a cell based, multiplexed-readout assay that uses HepaRG, a human liver cell line, with measurements taken at 48 hours after chemical dosing on a 96-well plate.LTEA_HepaRG_SLC22A6 is one of 102 assay component(s) measured in the LTEA HepaRG cell culture assay. It is a marker of NR mediated transport.Data from the assay component LTEA_HepaRG_SLC22A6 was analyzed into 1 endpoint. This assay endpoint, LTEA_HepaRG_SLC22A6, was analyzed with bidirectional fitting relative to DMSO as the negative control and baseline of activity. Using a type of inducible reporter, measures of mRNA induction for gain or loss-of-signal activity can be used to understand regulation of transcription factor activity. To generalize the intended target to other relatable targets, this assay endpoint is annotated to the transporter intended target family, where the subfamily is organic anion transporter.
(§2) A total of 1060 chemcials from the ToxCast library were tested in eight-point concentration-response experiments. Cell culture and cytotoxicity assays were conducted at Thermo Fisher Scientific's Custom Services facility (Madison, WI). A single lot of human HepaRG cells (Thermo Fisher Scientific, Frederick, MD) was used for the cell culture experiments. 96-well format collagen type I coated plates of human HepaRG cells were prepared using established methods. Briefly, cryopreserved HepaRG cells were thawed, plated at a density of approximately 100,000 cells/well in HepaRG Thaw, Plate, and General Purpose media (HPRG770, Thermo Fisher Scientific), and incubated for 48 hours. 0.5% DMSO was selected as vehicle control to balance the requisite need of DMSO in HepaRG cultures to maintain differentiation (for example, baseline metabolism, proportions of hepatocytes vs. cholangiocytes), while enabling further hepatic receptor pathway activation (for example, PXR and CAR) in response to chemical exposure. 48 hours after plating, the culture medium was replaced with HepaRG Serum-Free Incudtion Media. Cells were exposed to each test chemical in duplicate and maintained in CO2 incubators for another 48 hours. Chemical plates were thawed to room temperature and 200x concentrations of treatment groups were prepared. 8-point conentration-reponse curves were made with the highest exposure at 100 uM, followed by half-log dilutions, all in 0.5% DMSO. Each test plate contained variouse controls, induction positive controls (1mM phenobarbital), cytotoxicity positive controls ([…] aflatoxin B1), vehicle controls (0.5% DMSO), and total lysis controls (0.5% DMSO). Cell morphology images were taken using an Essen IncuCyte FLR automated microscope, with six 96-well plates imaged in about 24 minutes. Images were captured and exported and JPEG files. Spent culture media was transfered to black-well plates for the LDH assay, and remaining media was sorted at -80 C for later use. Cells were treated with RLT buffer and frozen until shipped for gene expression analysis. Total RNA was isolated from the cell suspension in 75 uL of Buffer RLT (Qiagen, Germantown, MD 20874) by Quintiles/Expression Analysis (Durham, NC) using a custom isolation procedure. Total RNA from each plate well was transferred to a preamplification plate. Fluidigm's 96.96 Dynamic ArrayTM (Fluidigm, Amsterdam, the Netherlands) technology was used for gene expression analyses by quantitative reverse transcription polymerase chain reaction (qRT-PCR, performed by Quintiles/Expression Analysis, Durham, NC)89. Standard TaqManTM Assays (Applied Biosystems/ThermoFisher Scientific, Foster City, CA) were used to assess the expression of 93 genes selected based on their selectivity and sensitivity to important hepatic receptors known to be modulated by environmental chemicals; importance in human hepatocyte functionality; and hepatotoxicity. […]

[10] = read-out: kallikrein-3 (KLK3), KLK3 (gene 354); test: LTEA_HepaRG_KLK3: Life Technologies and Expression Analysis (LTEA) Assay for kallikrein-3 (KLK3) using HepaRG (AID 2283652; active = hit-call score of the fitted dose curve at least 0.9, where 1 is the maximum; inactive = score below 0.9); settings: mRNA level, 48 h; actives raise or lower the signal
Procedure: as §1, with “plate.LTEA_HepaRG_KLK3” for “plate.LTEA_HepaRG_SLC22A6”, “Cellular remodeling.Data” for “NR mediated transport.Data”, “LTEA_HepaRG_KLK3” for “LTEA_HepaRG_SLC22A6”, “LTEA_HepaRG_KLK3,” for “LTEA_HepaRG_SLC22A6,”, “protease” for “transporter”, “Cellular remodeling.” for “organic anion transporter.”
as §2, with “NC)89.” for “NC)89. Standard TaqManTM Assays (Applied Biosystems/ThermoFisher Scientific, Foster City, CA) were used to assess the expression of 93 genes selected based on their selectivity and sensitivity to important hepatic receptors known to be modulated by environmental chemicals; importance in human hepatocyte functionality; and hepatotoxicity.”

| Structure (SMILES) | outcome [1] | outcome [2] | outcome [3] | outcome [4] | outcome [5] | outcome [6] | outcome [7] | outcome [8] | outcome [9] | AC50 [6] | outcome [10] |
| --- | --- | --- | --- | --- | --- | --- | --- | --- | --- | --- | --- |
| CC1=C(/C=C/C(C)=C/C=C/C(C)=C/CO)C(C)(C)CCC1 | inactive | inactive | inactive | inactive | inactive | inactive | inactive |  |  |  |  |
| Cc1ccc(C)c(O)c1C | inactive | inactive | inactive | inactive | inactive | inactive | inactive |  |  |  |  |
| Cc1ccc(N(C)C)cc1 | inactive | inactive |  | inactive | inactive | inactive | inactive |  |  |  |  |
| CCCCCCCCCCCC(=O)OC | inactive | inactive | inactive |  | inactive | inactive | inactive |  |  |  |  |
| CCCCCCCCCCCCCCCCCC(=O)O |  | inactive | inactive |  |  | inactive | inactive | inactive |  |  |  |
| CCCCCCCCCCCCCCCC | inactive | inactive | inactive | inactive | inactive | inactive | inactive |  |  |  |  |
| Oc1ccc2ccccc2c1N=Nc1ccccc1 | inactive | inactive | inactive | inactive | inactive |  | inactive |  | inactive | 51.7 µM (active) |  |
| CC1(C)NC(=O)NC1=O |  | inactive | inactive |  |  | inactive | inactive |  |  |  |  |
| CCCCOC(=O)CCCCCCCCC(=O)OCCCC | inactive | inactive | inactive |  | inactive | inactive | inactive |  |  |  |  |
| CC=Cc1ccc(O)c(OC)c1 |  | inactive | inactive |  |  | inactive |  |  |  |  |  |
| COc1cc(S(=O)(=O)O)c(C)cc1N=Nc1c(O)ccc2cc(S(=O)(=O)O)ccc12 | inactive |  | inactive | inactive |  | inactive | inactive | inactive |  |  |  |
| Cc1ccc(C(C)C)c(O)c1 |  | inactive | inactive | inactive | inactive |  | inactive |  |  |  |  |
| CN[C@H]1CC[C@@H](c2ccc(Cl)c(Cl)c2)c2ccc(S(N)(=O)=O)cc21 |  | inactive | inactive | inactive | inactive | inactive | inactive | inactive |  |  |  |
| c1cc(-c2ccncc2)ccn1 |  | inactive |  | inactive | inactive | inactive |  | inactive |  |  |  |
| CNC(=O)[C@H]1O[C@@H](n2cnc3c(NCc4cc(Cl)ccc4OCc4cc(C)no4)ncnc32)[C@H](O)[C@@H]1N | inactive |  | inactive | inactive | inactive |  | inactive |  |  |  |  |
| CNCc1cc(F)ccc1Oc1ccc(Cl)c(Cl)c1 |  | inactive | inactive | inactive |  | inactive |  | inactive |  |  |  |
| Clc1cc(Cl)c(Cl)cc1Cl | inactive |  | inactive |  | inactive | inactive | inactive | inactive |  |  |  |
| NC(=O)Cn1c(=O)cc(CCN2CCN(c3nccc4sccc34)CC2)c2ccc(F)cc21 |  | inactive | inactive |  | inactive | inactive | inactive |  |  |  |  |
| CC(C)(C)c1cc(O)c(C(C)(C)C)cc1O | inactive |  | inactive |  | inactive | inactive | inactive | inactive |  |  |  |
| Cc1cccc(C)c1O |  | inactive |  | inactive | inactive | inactive | inactive | inactive |  |  |  |
| O=[N+]([O-])C(CO)(CO)CO | inactive |  | inactive |  | inactive | inactive |  | inactive |  |  |  |
| Cc1c(C(=O)O)c(O)cc2c1C(=O)c1c(O)c([C@@H]3O[C@H](CO)[C@@H](O)[C@H](O)[C@H]3O)c(O)c(O)c1C2=O | inactive | inactive | inactive | inactive |  | inactive | inactive |  |  |  |  |
| C=CCOC(=O)c1ccccc1C(=O)OCC=C | inactive | inactive |  |  | inactive |  | inactive |  |  | 46.4 µM (active) |  |
| Cc1ccc(Cl)cc1 |  | inactive | inactive |  |  | inactive |  | inactive | inactive |  | inactive |
| NCC1(Cc2noc(=O)[nH]2)CCCCC1 |  | inactive | inactive | inactive | inactive | inactive | inactive |  |  |  |  |
